Results: PubChem BioAssay (NCI)
The panel holds about 83,000 compounds, 20% with a hit somewhere; the sample as a whole holds those more often.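 Compound tested at a single concentration for 48 hours in 96-well plates; a percent growth value below 10 was scored as active.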 The source made the active and inactive calls.

Key:
Assay in all cases: NCI-60 one-dose screen, 48 h (100 = growth as untreated, 0 = no growth, -100 = all killed)
[1] = tested on: RPMI-8226 leukemia; conditions: 10 µM unless noted
[2] = tested on: OVCAR-8 ovarian; conditions: 10 µM unless noted
[3] = tested on: OVCAR-5 ovarian; conditions: 10 µM unless noted
[4] = tested on: OVCAR-4 ovarian; conditions: 10 µM unless noted
[5] = tested on: SK-OV-3 ovarian; conditions: 10 µM unless noted
[6] = tested on: IGROV1 ovarian; conditions: 10 µM unless noted
[7] = tested on: OVCAR-3 ovarian; conditions: 10 µM unless noted
[8] = tested on: HS 578T breast; conditions: 10 µM unless noted
[9] = tested on: NCI/ADR-RES ovarian; conditions: 10 µM unless noted
[10] = tested on: T-47D breast; conditions: 10 µM unless noted
[11] = tested on: BT-549 breast; conditions: 10 µM unless noted
[12] = tested on: MDA-MB-435 melanoma; conditions: 10 µM unless noted
[13] = tested on: SW-620 colon; conditions: 10 µM unless noted
[14] = tested on: HCT-116 colon; conditions: 10 µM unless noted
[15] = tested on: HCC-2998 colon; conditions: 10 µM unless noted
[16] = tested on: KM12 colon; conditions: 10 µM unless noted
[17] = tested on: MCF7 breast; conditions: 10 µM

Measured: growth

COc1cccc(/C=C/C(=O)c2c(C)nc3ccccc3c2/C=C/c2ccccc2)c1OC
inactive: [2] 21.6% | [3] 36.4% | [4] 46.3% | [5] 89.8% | [6] 20.9% | [8] 37.5% | [9] 10% | [10] 11.2% | [11] 29.4% | [12] 15.1% | [13] 13.2% | [15] 41.1% | [16] 26.6%
active: [1] 6.11% | [7] 2.68% | [14] 4.08%

CC(=O)SC1CC(=O)C=C2CCC3C4CCC(=O)OC4(C)CCC3C21C (centres undefined)
inactive: [1] 103% | [2] 98.9% | [3] 99.7% | [4] 122% | [5] 113% | [6] 147% | [7] 106% | [8] 114% | [9] 110% | [10] 122% | [11] 92.4% | [13] 103% | [17] 97% | [14] 102% | [15] 99.3% | [16] 104%

COc1cc(C2C3=C(COC3=O)N(CCO)c3cc4c(cc32)OCCO4)cc(OC)c1O (centres undefined)
inactive: [1] 32.4% | [2] 27.4% | [3] 87.4% | [4] 40.3% | [5] 24.5% | [6] 27.1% | [8] 21.9% | [9] 82.9% | [10] 33.4% | [13] 17.2% | [14] 12.8%
active: [7] -31% | [11] -3.23% | [12] -35.1% | [15] -10.7% | [16] -15.3%

COc1nc2c(c(=O)n1C)N=C1c3ccccc3C(=O)C1C(c1ccccc1)N2 (centres undefined)
inactive: [1] 92% | [2] 100% | [3] 97.1% | [4] 92.8% | [5] 91.4% | [6] 110% | [7] 74.9% | [8] 105% | [9] 73.3% | [10] 85.2% | [11] 81.1% | [13] 88.4% | [17] 88.2% | [14] 89.9% | [15] 106% | [16] 79.3%

COc1ccc(/C=C2\SC(=Nc3ccccc3)NC2=O)cc1
active: [1] -50.9% | [2] -81.2% | [3] -77.8% | [4] -49.4% | [5] -54.1% | [6] -78.2% | [7] -69.4% | [8] -47.5% | [9] -8.71% | [10] -72.8% | [11] -72.2% | [13] -74.2% | [17] -85% | [14] -82.2% | [15] -87.5% | [16] -89.6%

COc1cc(C#N)cc2[nH]c(=O)oc12
inactive: [1] 107% | [2] 112% | [3] 98.8% | [4] 96.9% | [5] 113% | [6] 105% | [7] 106% | [8] 99.1% | [9] 99.6% | [10] 101% | [11] 97% | [12] 97.9% | [13] 101% | [14] 102% | [15] 105% | [16] 101%

O=C1C(Cl)=C(NCc2ccco2)C(=O)c2ccccc21
inactive: [1] 38.9% | [2] 93.7% | [3] 116% | [4] 85.4% | [5] 115% | [6] 57.6% | [7] 84.6% | [8] 89.6% | [9] 84.6% | [10] 69.1% | [11] 103% | [13] 99.7% | [17] 22% | [14] 80.5% | [15] 97.9% | [16] 62.6%

O=S1(=O)N(Cc2ccccc2)[C@@H](Cc2ccccc2)[C@H](O)[C@H](O)[C@H](Cc2ccccc2)N1Cc1ccccc1
inactive: [3] 41.1% | [4] 15.4% | [6] 10.3% | [8] 19.7% | [11] 15.7%
active: [1] -7.2% | [2] 7.06% | [5] 6.58% | [7] -22% | [9] -7.86% | [10] 7.87% | [12] -4.2% | [13] 9.22% | [14] -36.5% | [15] -45.7% | [16] -41.7%

O=C(Nc1ccc(N2CCNCC2)cc1)c1[nH]ncc1Nc1cc(Oc2ccccc2)ncn1
active: [1] -52.9% | [3] -26.4% | [7] 6.24% | [13] -65.5% | [17] -0.204% | [14] -33.6% | [15] -18.1% | [16] -78%
inactive: [2] 26.9% | [4] 43.3% | [5] 19.4% | [6] 19.7% | [8] 32.4% | [9] 77.5% | [10] 40% | [11] 17.5%

COc1ccc(-c2nc(N3CCN(C(=O)C4CCCCC4)CC3)c3c4c(sc3n2)CCCC4)cc1
active: [1] 2.49% | [2] -44.7% | [4] -85.4% | [7] -38.3% | [10] 3.68% | [13] -1.68% | [17] -10.8% | [16] -46.4%
inactive: [3] 35.6% | [5] 81% | [6] 33.7% | [8] 12.8% | [9] 84.2% | [11] 61.4% | [14] 17% | [15] 53.2%

COc1ccc(C2=NN(/C=C3\SC(=O)NC3=Nc3ccc(F)cc3)C(c3ccc(F)cc3)C2)cc1 (centres undefined)
inactive: [1] 88.7% | [2] 95.3% | [3] 96.1% | [4] 101% | [5] 102% | [6] 97.9% | [7] 104% | [8] 99% | [9] 103% | [10] 89.7% | [11] 98% | [12] 106% | [13] 99.2% | [14] 105% | [15] 101% | [16] 98.2%

O=C(Nc1ccc(N2CCNCC2)cc1)c1[nH]ncc1Nc1ncnc2sc3c(c12)CCC3
inactive: [4] 15.8% | [10] 20.4%
active: [1] -40.6% | [2] -43.7% | [3] -88.1% | [5] -27.9% | [6] -9.21% | [7] -81.7% | [8] -54.8% | [9] -57.3% | [11] 0.151% | [13] -83.1% | [17] -59% | [14] -85.4% | [15] -91.4% | [16] -82.4%

CCCCCCc1cc2cc(-c3csc(/C=C/c4ccccc4)n3)c(=O)oc2cc1O
inactive: [2] 20% | [3] 81.7% | [4] 36.8% | [5] 47% | [6] 37.2% | [9] 20.2% | [11] 41.4% | [14] 12% | [16] 15.8%
active: [1] -1.82% | [7] 2.25% | [8] 3.39% | [10] 5.5% | [13] 1.96% | [17] 8.1% | [15] -25.1%

O=C(NN1C(=O)CSC1c1ccc(Cl)cc1)c1[nH]c2ccc(F)cc2c1-c1ccccc1 (centres undefined)
active: [15] 6.69%
inactive: [1] 25% | [2] 35.2% | [3] 72% | [4] 47.4% | [5] 87.2% | [6] 36.8% | [7] 47.9% | [8] 94.6% | [9] 43.3% | [10] 52.1% | [11] 50.9% | [13] 77.8% | [17] 14.6% | [14] 31.6% | [16] 44.8%

CCn1c(-c2nonc2Nc2ccc(OC)cc2)nc2ccccc21
inactive: [1] 117% | [2] 102% | [3] 107% | [4] 101% | [5] 111% | [6] 106% | [7] 112% | [8] 96.7% | [9] 96% | [10] 97.3% | [11] 103% | [13] 104% | [17] 110% | [14] 97.4% | [15] 111% | [16] 106%

Clc1ncccc1Nc1ccc2nnc(-c3ccncc3)n2n1
inactive: [1] 98.9% | [2] 99.3% | [3] 104% | [4] 91.3% | [5] 104% | [6] 82.3% | [7] 102% | [8] 102% | [9] 98.7% | [10] 86.6% | [11] 108% | [13] 103% | [17] 94.2% | [14] 101% | [15] 95.7% | [16] 101%

CC1=C(C(=O)OCC2CCN(C(=O)OC(C)(C)C)CC2)[C@@H](c2cccc(C#N)c2)C2=C(CC(C)(C)CC2=O)N1
inactive: [1] 32.3% | [2] 37.5% | [3] 70.2% | [4] 67.3% | [5] 66.5% | [6] 45.4% | [7] 52.4% | [8] 64.5% | [9] 44.7% | [10] 56.1% | [11] 50.3% | [13] 29.6% | [17] 30.5% | [14] 17.1% | [15] 75.6% | [16] 36%

Cn1nc(C(C)(C)C)cc1NC(=O)Cc1ccc(/C=C2\C(=O)Nc3ccccc32)cc1
inactive: [1] 28.7% | [2] 54.6% | [3] 107% | [4] 47.6% | [5] 60.7% | [6] 59% | [7] 64.5% | [8] 74.7% | [9] 66.9% | [10] 14.9% | [11] 35.4% | [13] 76.8% | [17] 19.2% | [14] 33.6% | [15] 96.3% | [16] 21.7%

COc1cc(C2C3=C(COC3=O)N(CCO)c3cc4c(cc32)CCC4)cc(OC)c1O (centres undefined)
active: [7] -35.5% | [11] -7.32% | [12] -26.8% | [14] 8.94% | [15] -22.4% | [16] -20.6%
inactive: [1] 32.2% | [2] 22.6% | [3] 56.6% | [4] 38.2% | [5] 37.7% | [6] 17.5% | [8] 32% | [9] 52.8% | [10] 46.4% | [13] 12.1%
